From PubChem
In the library only some 3% were active in any assay of this set; here they are far more common.
MITF act – MITF TRPM1 promoter activation in melanoma cells; SK-MEL-5 TRPM1-promoter luciferase, 24 h; % of positive control, neutral wells = 0; activation, % at 12.5 µM; 300,000 tested, 0.75% active;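 active = mean activation of at least 80% with every replicate also reaching 80%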;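 note: 0% = neutral control wells and 100% = parthenolide positive control wells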
TROY signal inh – blocks TROY-dependent signaling in reporter cells; Q293 LMP1-TROYcd NF-kB luciferase reporter, 4 h; inhibition, % at 10 µM; 360,000 tested, 0.98% active; AID 1347056;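 active = compounds whose plate-normalised and pattern-corrected inhibition of the luciferase reporter signal at the single screening dose is 50% or more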
TWEAK Fn14 block – inhibitors of TWEAK-Fn14 interaction signaling | TWEAK-stimulated Fn14 reporter cells, luciferase luminescence, 8 h | inhibition, % at 10 µM | 360,000 tested, 2% active | AID 1159606; in the data active = inhibition above about 50%
LGR2 inh – inhibitors of bursicon-induced Drosophila LGR2 receptor cAMP signaling; HEK293 LGR2, CRE-luciferase, bursicon-stimulated, 4 h; inhibition, % at 9.99 µM; 380,000 tested, 0.35% active; AID 720647;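 active = drop in luminescence signal, shown as inhibition above about 50% in the replicate tests, limit read from the data, passing the limit was not always enough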;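 note: agonist challenge used bursicon conditioned medium at about half maximal strength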
EBV LMP1 NFkB – Epstein-Barr LMP1 NF-kappaB reporter inhibition; LMP1-induced NF-kappaB luciferase reporter cells, luminescence; inhibition, % at 12.5 µM; 350,000 tested, 0.69% active; AID 504558; in the data active = inhibition above about 41%;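 note: 0% = neutral control wells and 100% = reference inhibitor control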
TRPM1 prom inh – reduces MITF-dependent TRPM1 promoter luciferase signal | SK-MEL-5 TRPM1 promoter luciferase, 24 h | inhibition, % at 12.5 µM | 330,000 tested, 0.83% active;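 active = mean inhibition across replicates of 60% or more, whatever share of single replicates reaches that level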
An asterisk follows results filed as active.

How did CCCCN1C=CC(=C2C(=O)c3ccccc3C2=O)C=C1 do in these assays?
MITF act: -92.8; TROY signal inh: 85.0*; TWEAK Fn14 block: 98.6*; EBV LMP1 NFkB: 75.0*; TRPM1 prom inh: 95.5*

Results for CCc1nnc(NC(=O)CC(=O)Nc2ccccc2C(=O)O)s1 ?
MITF act: -24.1; TROY signal inh: -15.0; TWEAK Fn14 block: 36.5; LGR2 inh: 30.2; EBV LMP1 NFkB: 2.0; TRPM1 prom inh: 24.2

Results for O=C(N[C@H]1CC[C@@H](CCNC(=O)C2CCOCC2)O[C@@H]1CO)c1ccccn1 ?
LGR2 inh: -12.0

What do the screens show for `O=C(Nc1ccc(F)cc1)c1ccccc1F`?
MITF act: 81.7*; TROY signal inh: -50.4; TWEAK Fn14 block: -18.9; LGR2 inh: -25.9; EBV LMP1 NFkB: -13.0; TRPM1 prom inh: -78.3

What do the screens show for `C=C1C(=O)[C@]23C[C@H]1CC[C@H]2[C@]1(C)[C@@H](OC(C)=O)CC[C@@](C)(C(=O)O)[C@H]1C[C@@H]3OC(C)=O`?
TROY signal inh: -14.6; TWEAK Fn14 block: 45.9; LGR2 inh: -3.5

How did O=C1NC(=O)C(=Cc2ccc(Cl)cc2Cl)S1 do in these assays?
MITF act: 23.2; TROY signal inh: 53.7*; TWEAK Fn14 block: 29.6; LGR2 inh: -72.8; EBV LMP1 NFkB: -4.3; TRPM1 prom inh: -24.0

Results for O=C(O)CN1CCN(CC(=O)O)CCN(CC(=O)O)CCN(CC(=O)O)CC1 ?
MITF act: 0.2; TROY signal inh: 7.4; TWEAK Fn14 block: 2.8; LGR2 inh: -10.1; EBV LMP1 NFkB: 4.3; TRPM1 prom inh: -0.7

What do the screens show for `CCC(C)c1ccc(S(=O)(=O)N2CCN(C(C)C(=O)NC3CCCC3)CC2)cc1` (centres undefined)?
TROY signal inh: -18.2; TWEAK Fn14 block: 86.8*; LGR2 inh: 2.0; EBV LMP1 NFkB: -5.2

Results for C[C@H]1CCCCO[C@@H](CN(C)C(=O)Nc2ccc(F)cc2)[C@@H](C)CN([C@@H](C)CO)C(=O)c2cc(NC(=O)C3CCCCC3)ccc2O1 ?
LGR2 inh: 65.6*

Results for O=C(O)C1CCC(=O)N1Cc1ccc(F)cc1 (centres undefined) ?
MITF act: -7.1; TROY signal inh: 7.3; TWEAK Fn14 block: 50.3*; LGR2 inh: 0.9; EBV LMP1 NFkB: -4.9; TRPM1 prom inh: 8.2

Results for Nc1ccc2nc(-c3ccccc3)c(-c3ccccc3)nc2c1 ?
MITF act: -19.0; TROY signal inh: 1.3; TWEAK Fn14 block: 12.2; LGR2 inh: -10.8; EBV LMP1 NFkB: -23.1; TRPM1 prom inh: 11.7

What do the screens show for `CCSc1nnc(NC(=O)c2nc(S(=O)(=O)Cc3ccc(F)cc3)ncc2Cl)s1`?
MITF act: -36.0; TROY signal inh: -2.3; TWEAK Fn14 block: 99.5*; LGR2 inh: -23.7; EBV LMP1 NFkB: 5.5; TRPM1 prom inh: 40.3

Results for COc1ccc(NC(=O)c2cc3ccccc3o2)cn1 ?
MITF act: 104.0*; TROY signal inh: -29.2; TWEAK Fn14 block: 8.3; LGR2 inh: -58.2; EBV LMP1 NFkB: -27.3; TRPM1 prom inh: -104.0

What do the screens show for `O=C(CSC1=NCCS1)Nc1ccnc2ccccc12`?
MITF act: 2.7; TROY signal inh: 29.3; TWEAK Fn14 block: 51.5*; LGR2 inh: 4.3; EBV LMP1 NFkB: 11.6; TRPM1 prom inh: 2.5

What do the screens show for `O=C(CCNS(=O)(=O)c1ccc(OC(F)(F)F)cc1)N1CCCC1`?
MITF act: 4.2; TROY signal inh: 4.0; TWEAK Fn14 block: -14.3; LGR2 inh: -3.6; EBV LMP1 NFkB: -5.7; TRPM1 prom inh: -1.3

How did CCCN1[C@H](C(=O)NC2CCC2)[C@@H](CO)[C@@H]2Cn3c(ccc(-c4cccnc4)c3=O)[C@@H]21 do in these assays?
LGR2 inh: 2.3

What do the screens show for `COc1ccc(-c2cc(C(=O)NC(Cc3cc4ccccc4[nH]3)C(=O)O)c(C)o2)cc1OC` (centres undefined)?
MITF act: 4.8; TROY signal inh: 3.9; TWEAK Fn14 block: -9.2; LGR2 inh: -17.8; EBV LMP1 NFkB: -22.8; TRPM1 prom inh: -3.0

Results for CC(C)N1C(=O)/C(=C\c2nc3ccccc3c(=O)[nH]2)c2ccccc21 ?
MITF act: 23.4; TROY signal inh: 14.8; TWEAK Fn14 block: 67.9*; LGR2 inh: 97.8*; EBV LMP1 NFkB: -9.9; TRPM1 prom inh: -17.8

Results for O=C1c2ccccc2NC(c2ccccc2O)N1c1ccc(F)cc1 (centres undefined) ?
MITF act: 77.1; TROY signal inh: -53.1; TWEAK Fn14 block: -39.5; LGR2 inh: -90.6; EBV LMP1 NFkB: -1.3; TRPM1 prom inh: -71.3

What do the screens show for `CCOC(=O)c1sc2nc(C)nc(NCc3ccccc3OC)c2c1C`?
MITF act: -9.1; TROY signal inh: 31.3; TWEAK Fn14 block: 54.4*; LGR2 inh: -11.9; EBV LMP1 NFkB: 16.9; TRPM1 prom inh: 9.3

Results for O=C(Cc1cc(=O)[nH][nH]1)N/N=C/C=C/c1ccccc1 ?
MITF act: 0.1; TROY signal inh: 2.9; TWEAK Fn14 block: 61.5*; LGR2 inh: 44.8; EBV LMP1 NFkB: -5.6; TRPM1 prom inh: -0.8

What do the screens show for `CN(C)C(=O)c1nc2ccccc2s1`?
MITF act: 29.0; TROY signal inh: 20.8; TWEAK Fn14 block: 17.5; LGR2 inh: -24.6; EBV LMP1 NFkB: -10.7; TRPM1 prom inh: -24.7

Results for Cc1ccc2c(c1)cc(C)c1nnc(SCC(=O)NCc3ccco3)n12 ?
MITF act: 0.0; TROY signal inh: -8.1; TWEAK Fn14 block: 9.1; LGR2 inh: 13.0; EBV LMP1 NFkB: -4.5; TRPM1 prom inh: 2.3

What do the screens show for `Oc1c(CN2CCN(c3ccccc3)CC2)cc(Br)c2cccnc12`?
MITF act: -85.9; TROY signal inh: -27.5; TWEAK Fn14 block: -47.9; LGR2 inh: 14.7; EBV LMP1 NFkB: 59.1*; TRPM1 prom inh: 87.5*

How did C[C@@H]1CN([C@H](C)CO)C(=O)c2cc(NC(=O)CCC(F)(F)F)ccc2O[C@@H]1CN(C)S(=O)(=O)c1cccs1 do in these assays?
LGR2 inh: 6.0

How did N#Cc1ccc(-c2csc(NC(=O)/C=C/c3cccs3)n2)cc1 do in these assays?
MITF act: 8.9; TROY signal inh: 58.6*; TWEAK Fn14 block: 48.4; LGR2 inh: 22.8; EBV LMP1 NFkB: 15.7; TRPM1 prom inh: 5.7

What do the screens show for `COc1ccc(CCNc2oc(COc3ccc(Br)cc3)nc2C#N)cc1OC`?
MITF act: 3.4; TROY signal inh: 59.0*; TWEAK Fn14 block: 24.9; LGR2 inh: 5.5; EBV LMP1 NFkB: 0.2; TRPM1 prom inh: -0.9

How did COc1cccc(NC(=O)N(C)C[C@@H]2Oc3ncc(C#Cc4ccncc4)cc3C(=O)N([C@@H](C)CO)C[C@@H]2C)c1 do in these assays?
LGR2 inh: -1.0

Results for CC1CN/C(=C\C(=O)c2ccccc2)C(=O)N1 (centres undefined) ?
MITF act: 61.0; TROY signal inh: -3.8; TWEAK Fn14 block: 0.7; EBV LMP1 NFkB: -11.9; TRPM1 prom inh: -57.1

How did COc1ccc(C(=O)/C=C/C(=O)N(CC(=O)NC2CCCCC2)Cc2ccccc2OC)c(O)c1 do in these assays?
MITF act: -102.2; TROY signal inh: 91.0*; TWEAK Fn14 block: 91.2*; LGR2 inh: inconclusive; EBV LMP1 NFkB: 16.0; TRPM1 prom inh: 102.7*

How did CN1/C(=C/C(=O)C2CC2)C(C)(C)c2ccccc21 do in these assays?
MITF act: 4.8; TROY signal inh: -30.7; TWEAK Fn14 block: -3.1; LGR2 inh: 4.0; EBV LMP1 NFkB: 0.4; TRPM1 prom inh: -2.2

How did N#C/C(=C/c1ccc(Sc2nc3ccccc3[nH]2)o1)c1cccc(F)c1 do in these assays?
MITF act: -17.7; TROY signal inh: 54.7*; TWEAK Fn14 block: 10.1; LGR2 inh: 13.3; EBV LMP1 NFkB: 10.6; TRPM1 prom inh: 19.6
